Assay results reported in PubChem BioAssay (Tox21).
Where “and” joins values, the source holds several entries; their conditions need not be identical. Equal values may be shown once. Results filed as inconclusive are left out. A call without a number means that no potency is given here. More than one record can exist for a structure, and the calls need not agree. Calls of active or inactive are those of the source. Unless noted, calls come from the whole dose curve; as a rule, active = well fitted curve in the direction sought with a large enough effect in the repeat runs; inconclusive = weak or mixed curves; inactive = no such curve, though single readings can be large; an effect the other way counts as inactive or inconclusive.

How the values were obtained:
[1] = qHTS assay to identify small molecule agonists of the hypoxia (HIF-1) signaling pathway - cell viability counter screen (AID 1224844; calls by dose curve; note: nearly all actives have a fitted effect of over 50% in size); conditions: HRE-bla ME-180 viability, CellTiter-Glo luminescence, 17 h; series mostly up to 76.8 µM
In short: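 Tox21 10K compounds were added to HRE-bla ME-180 cells (0.5% dialyzed FBS) and incubated 17 hrs at 37C; ATP-based CellTiter-Glo luminescence then reported cell viability in the same wells.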

[2] = qHTS assay to identify small molecule agonists of H2AX (AID 1224845; active = well fitted activation curve with a large enough effect in the signal ratio in the repeat runs, not every such curve was filed as active; the % refers to the signal ratio); conditions: CHO-K1 phospho-H2AX Ser139 HTRF, 3 h; series mostly up to 154 µM
In short: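 Phospho-H2AX Ser139 measured by HTRF (ex 320 nm; em 665 and 620 nm) after 24 hr antibody incubation. Compounds, 15 concentrations, 0.76% DMSO, were applied to CHO-K1 cells for 3hr at 37C before lysis.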

[3] = qHTS assay to identify small molecule agonists of the hypoxia (HIF-1) signaling pathway (AID 1224846; active = well fitted activation curve with a large enough effect in the signal ratio in the repeat runs, not every such curve was filed as active; the % refers to the signal ratio); conditions: HRE-bla ME-180 cells, beta-lactamase ratio, 17 h; series mostly up to 76.8 µM
In short: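 Steps: seed ME-180 HRE-bla cells (2,000/well, 0.5% dialyzed FBS); incubate 5 hrs at 37C; pin-transfer compounds or DMSO; incubate 17 hrs; add LiveBLAzer B/G substrate CCF4-AM; measure reporter activation by FRET.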

[4] = qHTS assay to identify small molecule agonists of H2AX - cell viability counter screen (AID 1224847; calls by dose curve;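 note: wild-type CHO-K1 cells; top concentration of the series differs between compounds; nearly all actives have a fitted effect of over 30% in size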); conditions: CHO-K1 viability, CellTiter-Glo luminescence, 3 h; series mostly up to 154 µM
In short: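 Counter-screen for viability: CellTiter-Glo ATP luminescence read after 3 h compound treatment (15-point titration, 0.76% DMSO final) of CHO-K1 cells at 37C, with 30 min room-temperature reagent incubation.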

[5] = qHTS RealTime-Glo MT Cell Viability Assay in HepG2 cells - 24 hour (AID 1224867); conditions: RealTime-Glo luminescence; series mostly up to 76.8 µM; note: nearly all actives have a fitted effect of over 50% in size
In short: (§1)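 Compound treatment began 5 h after plating HepG2 cells (600/well) with NanoLuc luciferase and prosubstrate. Plates stayed at 37 C for 40 h; luminescence was captured at six time points, 0 h through 40 h.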

[6] = qHTS RealTime-Glo MT Cell Viability Assay in HEK293 cells - 32 hour (AID 1224868); conditions: RealTime-Glo luminescence; series mostly up to 76.8 µM; note: top concentration of the series differs between compounds; nearly all actives have a fitted effect of over 50% in size
In short: (§2)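 Quantitative high-throughput screen of the Tox21 10K library in HEK293: cells and RealTime-Glo reagents plated together, compound added at 5 h, luminescence monitored through 40 h at 37 C.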

[7] = A CellTox Green Cytotoxicity Assay to monitor cytotoxicity in HEK293 cells - 0 hour (AID 1224869); conditions: CellTox Green fluorescence; series mostly up to 76.8 µM; note: nearly all actives have a fitted effect of over 50% in size
In short: (§3)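 Cytotoxicity was tracked continuously in HEK293 cells by a DNA-binding dye excluded from viable cells. Compounds were transferred in DMSO 5 h after seeding; fluorescence was recorded at intervals up to 40 h.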

[8] = qHTS RealTime-Glo MT Cell Viability Assay in HepG2 cells - 40 hour (AID 1224870); conditions: RealTime-Glo luminescence; series mostly up to 76.8 µM; note: nearly all actives have a fitted effect of over 50% in size
In short: (§4)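 Real-time viability: cells seeded at 600 per well together with NanoLuc and cell-permeant prosubstrate, compounds added after 5 h incubation. Luminescence tracked at 0, 8, 16, 24, 32 and 40 h of exposure.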

[9] = A CellTox Green Cytotoxicity Assay to monitor cytotoxicity in HEK293 cells - 40 hour (AID 1224871); conditions: CellTox Green fluorescence; series mostly up to 76.8 µM; note: nearly all actives have a fitted effect of over 45% in size
In short: as §3

[10] = qHTS RealTime-Glo MT Cell Viability Assay in HEK293 cells - 16 hour (AID 1224872); conditions: RealTime-Glo luminescence; series mostly up to 76.8 µM
In short: as §2

[11] = qHTS RealTime-Glo MT Cell Viability Assay in HepG2 cells - 8 hour (AID 1224873); conditions: RealTime-Glo luminescence; series mostly up to 76.8 µM; note: nearly all actives have a fitted effect of over 55% in size
In short: as §4

[12] = qHTS RealTime-Glo MT Cell Viability Assay in HEK293 cells - 40 hour (AID 1224874); conditions: RealTime-Glo luminescence; max response: stronger effect = lower value; note: nearly all actives have a fitted effect of over 50% in size
In short: (§5)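 Nonlytic bioluminescent viability monitoring. HEK293 at 600 cells/well with reagent; 5 h settle; compound transfer by pintool; plates held at 37 C and read at set time points.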

[13] = A CellTox Green Cytotoxicity Assay to monitor cytotoxicity in HEK293 cells - 24 hour (AID 1224875); conditions: CellTox Green fluorescence; series mostly up to 76.8 µM; note: nearly all actives have a fitted effect of over 45% in size
In short: as §3

[14] = A CellTox Green Cytotoxicity Assay to monitor cytotoxicity in HepG2 cells - 16 hour (AID 1224876); conditions: CellTox Green fluorescence; series mostly up to 76.8 µM; note: nearly all actives have a fitted effect of over 45% in size; note: potency is the fitted concentration of half-maximal effect
In short: (§6)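 Real-time, homogeneous cytotoxicity readout: dead-cell DNA staining by CellTox Green in HepG2 monolayers, fluorescence measured at timed intervals up to 40 h of continuous compound exposure.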

[15] = qHTS RealTime-Glo MT Cell Viability Assay in HepG2 cells - 32 hour (AID 1224877); conditions: RealTime-Glo luminescence; series mostly up to 76.8 µM; note: nearly all actives have a fitted effect of over 55% in size
In short: as §1

[16] = A CellTox Green Cytotoxicity Assay to monitor cytotoxicity in HepG2 cells - 24 hour (AID 1224878); conditions: CellTox Green fluorescence; series mostly up to 76.8 µM; note: nearly all actives have a fitted effect of over 45% in size; note: potency is the fitted concentration of half-maximal effect
In short: as §6

[17] = A CellTox Green Cytotoxicity Assay to monitor cytotoxicity in HepG2 cells - 40 hour (AID 1224879); conditions: CellTox Green fluorescence; series mostly up to 76.8 µM; note: nearly all actives have a fitted effect of over 40% in size; note: potency is the fitted concentration of half-maximal effect
In short: as §6

[18] = qHTS RealTime-Glo MT Cell Viability Assay in HEK293 cells - 0 hour (AID 1224880); conditions: RealTime-Glo luminescence; series mostly up to 76.8 µM
In short: as §5

[19] = qHTS assay to identify small molecule antagonists of the estrogen related receptor (ERR) signaling pathway from Tox21 library (AID 1224848); conditions: ERR reporter cell line, luciferase antagonist mode, 18 h; series mostly up to 92.4 µM
In short: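 Reading was by luminescence 30 min after ONE-Glo addition. Before that, ERR cells at 2,000 per well had rested 6 h at 37 C/5% CO2 and then received pin-tooled compounds in DMSO for 18 h at 37 C.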

[20] = qHTS assay to identify small molecule agonists of the estrogen related receptor (ERR) signaling pathway from Tox21 library (AID 1224849; calls by dose curve; note: nearly all actives have a fitted effect of over 15% in size); conditions: ERR reporter cell line, ONE-Glo luciferase, 18 h
In short: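 Agonist signal is luciferase luminescence from an ERR reporter cell line treated 18 h at 37 C with DMSO-dissolved compounds, read 30 min after ONE-Glo addition at room temperature.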

## COC(=O)CCCCC(=O)OC
[1]
  Potency: inactive
[2]
  Potency: inactive
[3]
  outcome: inactive
[4]
  Potency: inactive
[5]
  Potency: inactive
[6]
  Potency: inactive
[7]
  Potency: inactive
[8]
  Potency: inactive
[9]
  Potency: inactive
[10]
  Potency: inactive
[11]
  Potency: inactive
[12]
  max response: 6.2% (inactive) and 1.04% (inactive)
[13]
  Potency: inactive
[14]
  Potency: inactive
[15]
  Potency: inactive
[16]
  Potency: inactive
[17]
  Potency: inactive
[18]
  Potency: inactive

## COc1c2ccoc2cc2oc(=O)ccc12
[1]
  Potency: inactive
[2]
  Potency: inactive
[3]
  outcome: inactive
[4]
  Potency: inactive
[5]
  Potency: inactive
[6]
  Potency: inactive
[7]
  Potency: inactive
[8]
  Potency: inactive
[9]
  Potency: inactive
[10]
  Potency: inactive
[11]
  Potency: inactive
[12]
  max response: -25.5% (inactive) and -38.4% (inactive)
[13]
  Potency: inactive
[14]
  Potency: inactive
[15]
  Potency: inactive
[16]
  Potency: inactive
[17]
  Potency: inactive
[18]
  Potency: inactive

## CN1Cc2c(N)cccc2C(c2ccccc2)C1 (configuration not stated)
[1]
  Potency: inactive
[2]
  Potency: inactive
[4]
  Potency: inactive
[5]
  Potency: inactive
[6]
  Potency: inactive
[7]
  Potency: inactive
[8]
  Potency: inactive
[9]
  Potency: inactive
[10]
  Potency: inactive
[11]
  Potency: inactive
[13]
  Potency: inactive
[14]
  Potency: inactive
[15]
  Potency: inactive
[16]
  Potency: inactive
[17]
  Potency: inactive
[18]
  Potency: inactive

## CC(=O)C(C)C
[1]
  Potency: inactive
[2]
  Potency: inactive
[3]
  outcome: inactive
[4]
  Potency: inactive
[5]
  Potency: inactive
[6]
  Potency: inactive
[7]
  Potency: inactive
[8]
  Potency: inactive
[9]
  Potency: inactive
[10]
  Potency: inactive
[11]
  Potency: inactive
[13]
  Potency: inactive
[14]
  Potency: inactive
[15]
  Potency: inactive
[16]
  Potency: inactive
[17]
  Potency: inactive
[18]
  Potency: inactive

## Nc1nc(N)c2nc(-c3ccccc3)c(N)nc2n1
[1]
  Potency: inactive
[4]
  Potency: inactive
[19]
  Potency: 24.6 µM (active) and 21.7 µM (active)
[20]; at 42.5 µM (top of the series)
  activity change, positive = activation: -33.8% (inactive)
[20]; at 92.4 µM (top of the series)
  activity change, positive = activation: -44.9% (inactive) and -45.9% (inactive)
[5]
  Potency: inactive
[6]
  Potency: inactive
[7]
  Potency: inactive
[8]
  Potency: inactive
[9]
  Potency: inactive
[10]
  Potency: inactive
[11]
  Potency: inactive
[13]
  Potency: inactive
[14]
  Potency: inactive
[15]
  Potency: inactive
[16]
  Potency: 54.9 µM (active) and inactive
[17]
  Potency: 49.5 µM (active) and 49 µM (active)
[18]
  Potency: inactive

## CN1CCCC1=O
[1]
  Potency: inactive
[2]
  Potency: inactive
[3]
  outcome: inactive
[4]
  Potency: inactive
[5]
  Potency: inactive
[6]
  Potency: inactive
[7]
  Potency: inactive
[8]
  Potency: inactive
[9]
  Potency: inactive
[10]
  Potency: inactive
[11]
  Potency: inactive
[13]
  Potency: inactive
[14]
  Potency: inactive
[15]
  Potency: inactive
[16]
  Potency: inactive
[17]
  Potency: inactive
[18]
  Potency: inactive

## O=C(Cl)c1ccc(C(=O)Cl)cc1
[1]
  Potency: inactive
[2]
  Potency: inactive
[3]
  outcome: inactive
[4]
  Potency: inactive
[5]
  Potency: inactive
[6]
  Potency: inactive
[7]
  Potency: inactive
[8]
  Potency: inactive
[9]
  Potency: inactive
[10]
  Potency: inactive
[11]
  Potency: inactive
[13]
  Potency: inactive
[14]
  Potency: inactive
[15]
  Potency: inactive
[16]
  Potency: inactive
[17]
  Potency: inactive
[18]
  Potency: inactive

## CC(=O)OC/C=C(\C)CCC=C(C)C
[1]
  Potency: inactive
[2]
  Potency: inactive
[3]
  outcome: inactive
[4]
  Potency: inactive
[5]
  Potency: inactive
[6]
  Potency: inactive
[7]
  Potency: inactive
[8]
  Potency: inactive
[9]
  Potency: inactive
[10]
  Potency: inactive
[11]
  Potency: inactive
[13]
  Potency: inactive
[14]
  Potency: inactive
[15]
  Potency: inactive
[16]
  Potency: inactive
[17]
  Potency: inactive
[18]
  Potency: inactive

## CO[Si](CCCNCCN)(OC)OC
[1]
  Potency: inactive
[2]
  Potency: inactive
[3]
  outcome: inactive
[4]
  Potency: inactive
[5]
  Potency: inactive
[6]
  Potency: inactive
[7]
  Potency: inactive
[8]
  Potency: inactive
[9]
  Potency: inactive
[10]
  Potency: inactive
[11]
  Potency: inactive
[13]
  Potency: inactive
[14]
  Potency: inactive and 49 µM (active)
[15]
  Potency: inactive
[16]
  Potency: inactive and 49 µM (active)
[17]
  Potency: inactive and 49 µM (active)
[18]
  Potency: inactive

## CC(O)CNCC(C)O (configuration not stated)
[1]
  Potency: inactive
[2]
  Potency: inactive
[3]
  outcome: inactive
[4]
  Potency: inactive
[5]
  Potency: inactive
[6]
  Potency: inactive
[7]
  Potency: inactive
[8]
  Potency: inactive
[9]
  Potency: inactive
[10]
  Potency: inactive
[11]
  Potency: inactive
[13]
  Potency: inactive
[14]
  Potency: inactive
[15]
  Potency: inactive
[16]
  Potency: inactive
[17]
  Potency: inactive
[18]
  Potency: inactive
